Reference: PubChem BioAssay

The compounds below were run against Luciferin 4-monooxygenase (Photinus pyralis) (UniProt P08659) (assay: firefly luciferase enzyme inhibitors, primary screen, biochemical, luminescence, purified enzyme, 2006 set (AID 1141;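 note: cell-free assay with purified firefly luciferase at 100 ng per well in PBS; test concentration not given here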)). Settings: SteadyGlo luminescence, 30 min, higher = more signal, called active from +8 up or from −8 down.
Chain of Luciferin 4-monooxygenase (Photinus pyralis) (P08659 whole entry, looked up): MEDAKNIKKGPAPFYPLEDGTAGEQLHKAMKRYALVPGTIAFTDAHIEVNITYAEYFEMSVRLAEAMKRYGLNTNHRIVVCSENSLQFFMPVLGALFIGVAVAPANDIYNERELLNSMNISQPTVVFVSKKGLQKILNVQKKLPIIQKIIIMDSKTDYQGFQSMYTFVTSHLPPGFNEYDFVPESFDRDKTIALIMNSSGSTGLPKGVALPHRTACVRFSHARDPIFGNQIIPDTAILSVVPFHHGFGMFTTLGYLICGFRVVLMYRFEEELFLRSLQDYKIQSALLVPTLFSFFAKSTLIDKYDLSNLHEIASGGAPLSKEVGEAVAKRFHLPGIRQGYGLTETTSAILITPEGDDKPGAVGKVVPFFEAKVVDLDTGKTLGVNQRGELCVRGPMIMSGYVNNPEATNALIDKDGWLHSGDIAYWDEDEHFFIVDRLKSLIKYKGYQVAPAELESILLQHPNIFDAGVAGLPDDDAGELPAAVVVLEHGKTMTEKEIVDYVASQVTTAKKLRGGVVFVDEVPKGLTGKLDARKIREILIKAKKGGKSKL

z-score, inactive:
C=CC[C@H](OC(=O)Nc1ccc(SC)cc1)c1ccc(O)c2ccccc12 -4.58
O=C1O[C@@H](c2ccccc2)[C@@H](c2ccccc2)N2[C@@H](c3ccc(OCCO)cc3)[C@]3(C(=O)Nc4ccc(C#CC5=CCCCC5)cc43)[C@@H](C(=O)NC[C@H](O)c3ccccc3)[C@H]12 -0.773
O=C1O[C@H](c2ccccc2)[C@H](c2ccccc2)N2[C@H]1[C@@H](C(=O)O)[C@]1(C(=O)Nc3ccc(C#CCCO)cc31)[C@H]2c1ccccc1OCCO -0.747
CC(C)c1ccc(NN2C(C(O)c3ccc(C#N)cc3)C=CC3C(=O)N(c4ccccc4)C(=O)C32)cc1 (stereo not drawn) -0.973
C[N+](C)(C)CCCC[C@@H]1NC(=O)[C@@H]2C[C@H](C(=O)NCCCCCCN)[C@H](c3cccc(OCCO)c3)N2C1=O -0.583
CC(C)[Si]1(C(C)C)OCc2cc(C3CC3)nc(-c3ccc(Oc4ccccc4)cc3)c21 -0.311
COCCOC(=O)N1C(=O)[C@@]2(c3cc(C#CC4(O)CCCCCC4)ccc31)[C@H](c1ccc(O)cc1)N1[C@H](c3ccccc3)[C@H](c3ccccc3)OC(=O)[C@H]1[C@@H]2C(=O)N1CCN(c2ncccn2)CC1 -0.47
COC(=O)c1c(CC[C@@H](CO)NC(=O)N[C@@H](C)Cn2cc(-c3ccccn3)nn2)oc(C(C)=O)c1C(=O)OC 0.641
CCOC(=O)[C@@H]1CCCCN1C(=O)C(=O)OC 0.0296
CN(C)c1ccc(C(O)C2C=CC3C(=O)NC(=O)C3N2Nc2ccccn2)cc1 (stereo not drawn) -0.866
CC#CCO[Si](C#Cc1ccccc1)(C(C)C)C(C)C 0.741
CC(=O)N1CC2(CC2)CC1c1ccccc1 (stereo not drawn) 2.49
COCCOC(=O)N1C(=O)[C@@]2(c3cc(C#CCC(C(=O)OC)C(=O)OC)ccc31)[C@H](c1ccc(OCCO)cc1)N1[C@H](c3ccccc3)[C@H](c3ccccc3)OC(=O)[C@H]1[C@@H]2C(=O)N1CCc2cc(OC)c(OC)cc2C1 -0.411
C=CCC(OC(C)=O)[C@@H]1[C@@H](N(Cc2cccc3ccccc23)C(=O)Cc2ccc(F)cc2)c2cc(OCCCO)ccc2N1C(=O)c1ccc2ccccc2c1 (stereo partly drawn) 0.739
CN1C2C=C(CCCO)C(C3C(=O)N(C(N)=O)C(=O)C32)C1C1CC1 (stereo not drawn) -0.938
CCCN1C(=O)[C@]2(Cc3ccccc31)N=C(c1ccc(OCCCO)cc1)O[C@@H]2c1ccccc1 -0.133
NCCCCCNC(=O)[C@@H]1C[C@@H]2C(=O)N[C@@H](CCCCN)C(=O)N2[C@@H]1c1ccc(O)cc1 -0.364
Cc1ccc(C(C)CC(O)C2C=CC3C(=O)N(c4ccccc4)C(=O)C3N2Nc2ccccc2)o1 (stereo not drawn) -1.22
CCCNC(=O)[C@@H]1c2ccccc2C(=O)N(Cc2ccc(OC(F)(F)F)cc2)[C@H]1c1ccc(CO)cc1 0.283
CC(C)C(CO)N1C(=O)[C@@H]2[C@H]3C(=O)OCC=C[C@H]3OC23C=CCN(c2ccc(Cl)cc2)C(=O)[C@@H]13 (stereo partly drawn) -0.469
CC(C)c1ccc(NN2C(C(O)c3ccc(F)cc3)C=CC3C(=O)N(c4ccccc4)C(=O)C32)cc1 (stereo not drawn) -2.01
OCCCC1=CC(c2ccc(CN3CCCC3)cc2)N(Cc2cc3c(cc2Br)OCO3)CC1 (stereo not drawn) 0.391
COc1cc2c(cc1O)C(c1cccs1)N(Cc1cc3c(cc1Br)OCO3)CC2 (stereo not drawn) -0.657
CCCNC(=O)[C@@]1(Sc2ccc(C)cc2)CC(=O)N(C2Cc3ccccc3C2)[C@@H]1c1ccc(CO)cc1I -0.767
CC(C)=C1C(=O)C(c2ccccc2)=C2CN3C(=O)N(CCc4ccccc4)C(=O)[C@]3(Cc3ccc(C(F)(F)F)cc3)[C@H]21 0.359
COc1cccc(C)c1NC(=O)O[C@H]1[C@H](OC(=O)Nc2ccccc2-c2ccccc2)[C@H](OC(=O)Nc2ccccc2-c2ccccc2)[C@@H](OC)O[C@@H]1CO -0.33
COCCCNC(=O)[C@@]1(CCC(=O)OC(C)(C)C)N=C(c2ccc(OCCCO)cc2)O[C@H]1c1ccccc1N=[N+]=[N-] -7.45
COc1cc2c(cc1O)C(c1ccc(CN3CCCC3)cc1)N(Cc1cc3c(cc1Br)OCO3)CC2 (stereo not drawn) -1.37
